Rows were chosen to be rich in hits. Some 20% of all compounds tested hit in one or more screens of this group.
Pf growth 48h = inhibits P. falciparum growth in the first generation, 48 h. P. falciparum luciferase growth in erythrocytes, 48 h. Potency, µM (doses to about 28.7 µM), without a hit: at the top dose activity change, negative = inhibition, actives largely listed as inhibitors. 5.9% of 310,000 active. AID 504832; note: potency is the fitted concentration of half-maximal effect; % is set by controls: 0 for no effect and ±100 for the full control effect
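In quantitative HTS format, infected erythrocytes bearing luciferase-reporter parasites were treated for a single generation at 37 C. Luminescence after adding detection reagent served as the growth measure.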
Shiga toxin inh = inhibitors of Shiga toxin in Vero cells. 9.2% of 290,000 active. Vero cells, Shiga toxin protein synthesis inhibition reporter. inhibition, % at 38.7 µM; in the data active = inhibition mostly above about 28%, no sharp cut-off; inactive = mostly below about 43%; note: 0% is about no effect
HCMV antiviral = human cytomegalovirus inhibition; 4.5% of 410,000 active; AID 1259415; activity change, negative = inhibition, % at 57.5 µM; HFF cells, HCMV-luciferase reporter, 72 h; stronger effect = lower value; in the data active = activity change below about -60%; inconclusive = no clear call, values can overlap the other calls; inactive = above about -39%; note: % is set by controls: 0 for no effect and ±100 for the full control effect
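Compounds were evaluated in HFFs infected with an HCMV luciferase reporter virus (MOI 1 PFU/cell). Luciferase in lysates collected 72 h post infection served as the replication measure.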
Pf growth 96h = P. falciparum growth inhibition at 96 hours; Potency, µM (highest dose often 28.7 µM), for inactives: at the highest dose activity change, negative = inhibition, actives largely listed as inhibitors; AID 504834; P. falciparum luciferase reporter growth, 96 h; 6.9% of 320,000 active; note: potency is the fitted concentration of half-maximal effect; % is set by controls: 0 for no effect and ±100 for the full control effect
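Luminescence readout: decreased luciferase signal marks inhibited growth of reporter-expressing P. falciparum in infected red cells (2% hematocrit, 0.05% parasitemia final), exposed to compound two generations (96 h, 37 C, 5% CO2).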
Cycloheximide cs = counter-screen hit for Shiga toxin inhibitors, cycloheximide. cell reporter, cycloheximide protein synthesis inhibition counterscreen. max response, %. 12% of 300,000 active; in the data active = max response mostly above about 13%, no sharp cut-off; inactive = mostly below about 14%; note: read at 38.3 µM for the half of the compounds with a filed dose; 0% is about no effect
An asterisk follows results filed as active; u = inconclusive; x = no result given. Unless noted, calls come from the whole dose curve; as a rule, active = well fitted inhibition curve with a large enough effect; inconclusive = small, poorly fitted or top-dose-only effect, or another doubt; inactive = no such curve, though single readings can be large or run the other way.

SMILES | Pf growth 48h | Shiga toxin inh | HCMV antiviral | Pf growth 96h | Cycloheximide cs
CCc1ccc(CN(Cc2ccco2)C(=O)COc2ccccc2Cl)cc1 | x | x | -6 | x | x
Cc1c(C(=O)N(Cc2nccn2C)C(C)C)oc2c(F)cccc12 | u | 2 | -24 | -8% | 18
Clc1ccc(-c2nnc(-c3ccc(Br)o3)o2)c(Cl)c1 | x | 30 | 33 | 40% | 15*
Cn1c(C(=O)NC2CCCC2)cc2c(=O)n(C)c3ccccc3c21 | x | 23 | 15 | u | 5
CC(C)(C)CC(=O)Nc1ccc(S(=O)(=O)N2CCCC2)cc1 | u | 37 | -19 | 0% | 6
COc1ccc(CCNC(=O)CN(C)S(=O)(=O)c2ccc(Br)s2)cc1OC | -5% | -22 | -17 | 1.9µM* | 12
CC(=O)N1c2ccc(S(=O)(=O)N3CCC(C(=O)Nc4ccc(C)cn4)CC3)cc2CC1C (configuration not stated) | u | -9 | -80* | u | -4
COCCCNC(=O)c1ccc(-c2csc(C)n2)cc1 | 361% | 90* | 6 | -13% | 38*
O=C(CCNc1ccc(Br)cc1)c1cccc([N+](=O)[O-])c1 | 6% | -13 | -28 | -5% | -1
O=C(CN(CC1CCCO1)C(=O)CCC(=O)Nc1nccs1)NCC1CCCO1 (configuration not stated) | 0% | 79 | 21 | 13µM* | -2
CC(=O)Nc1ccc(-c2cc(N)n(-c3ccccc3)n2)cc1 | 90% | 69* | 172 | 118% | 64*
COc1ccc(N2CCN(c3ncnc4onc(-c5ccc(F)cc5)c34)CC2)cc1 | x | x | 7 | x | x
COc1cccc2cc(C(=O)N(Cc3ccccc3)CC3CCCO3)c(=O)oc12 (configuration not stated) | u | 12 | -18 | u | 7
CCn1c(CNC(=O)C23CC4CC(CC(C4)C2)C3)nnc1SCC(=O)Nc1nnc(C)s1 | x | -14 | 23 | 7.4µM* | -8
Cc1ccc2[nH]c3c(N4CCc5ccccc5C4)ncnc3c2c1 | u | 13 | -67* | u | 15
CCOc1ccccc1CNCc1c(C(=O)O)n(Cc2ccc(F)cc2)c2cc(C)ccc12 | x | x | 11 | x | x
CCc1ccc(OCC(=O)Nc2ncc3c(n2)CC(C)(C)CC3=O)cc1 | 8% | -17 | 4 | 3.3µM* | -6
Fc1ccc(Sc2nc(-c3ccccc3)nnc2C(F)(F)F)cc1 | 8.3µM* | -2 | 18 | 13µM* | 1
Fc1ccc(CCNC(=S)Nc2ccc(F)c(Cl)c2)cc1 | u | 38 | -66* | 4% | 17
CCOc1ccc(CCNC(=O)c2ccc(-n3c(C)cc4c3CCCC4)cc2)cc1OCC | x | x | -85* | x | x
O=C(CN(C(=O)CCC(=O)Nc1ccccn1)c1ccc(F)cc1)NCc1ccco1 | -3% | 28 | -15 | u | -1
CN=C1NN=C(c2cc(C)n(-c3ccc(Cl)cc3)c2C)CS1 | 7% | 136* | -30 | u | 59*
OCc1ncccc1O | -23% | -3 | -24 | -9% | -8
CC(C)CCNC(=O)C1CCN(S(=O)(=O)c2ccc3c(c2)CC(C)N3C(=O)C2CCC2)CC1 (configuration not stated) | 15µM* | -4 | -10 | u | -2
CCOc1ccc(S(=O)(=O)N2CCN(S(=O)(=O)c3ccc(C(C)=O)cc3)CC2)cc1 | 2% | -5 | 6 | -10% | -2
SMILES | Pf growth 48h | Shiga toxin inh | HCMV antiviral | Pf growth 96h | Cycloheximide cs
CC(C)N(C(=O)[C@H]1C[C@H](CC(=O)NCC23CC4CC(CC(C4)C2)C3)C(=O)N2CCc3c([nH]c4ccc(Cl)cc34)[C@]12C)C(C)C | x | x | -16 | x | x
CC1CN(c2nnc(-c3ccccc3)c3ccccc23)CC(C)O1 (configuration not stated) | -14% | -7 | u | -18% | -2
Cc1ccc(C(=O)COc2ccccc2N2C(=O)c3ccccc3C2=O)cc1 | 38% | -6 | 27 | 3.3µM* | 9
CN([C@@H](C(=O)OC(C)(C)C)c1ccccc1)S(=O)(=O)c1cccc(S(=O)(=O)N(C)[C@@H](C(=O)OC(C)(C)C)c2ccccc2)c1 | u | -2 | u | 2.1µM* | -2
CCCCOc1ccc(Cc2c(Cl)nc(SC)nc2N2CCOCC2)cc1 | 13µM* | -10 | -39 | 45% | -1
CN(CC(=O)Nc1c(Cl)cccc1Cl)C(=O)c1n[nH]c2ccccc12 | 0% | x | -29 | 81% | x
CCOc1ccc(-n2nc(CO)c(C(=O)NCc3cccs3)n2)cc1 | x | x | -15 | x | x
Cc1cc2nnc(SCc3ccc(F)cc3)n2c2ccccc12 | x | x | -4 | x | x
CC1CCCCC1NC(=O)Cc1ccc(S(=O)(=O)N2CCOCC2)s1 (configuration not stated) | u | x | -8 | 12µM* | x
O=C1NC[C@H](CCCCN2C[C@H](Cc3ccc(O)cc3)N(CCC3CCCCC3)C(=O)C2=O)N(CCc2ccc(O)cc2)C1=O | x | x | -22 | x | x
Cc1cc(NO)c(C(C)C)cc1N=O | -11% | -5 | -65* | 3% | -1
Cc1ccc(CS(=O)(=O)c2ccc(C(=O)N3CCN(c4ccccn4)CC3)cc2[N+](=O)[O-])cc1 | -26% | 3 | -91* | u | -3
Cc1ccc(S(=O)(=O)N2CCN(C(=O)CN3C(=O)c4ccc([N+](=O)[O-])cc4C3=O)CC2)cc1C | -13% | x | 0 | -21% | x
O=C(N/N=C\c1ccccc1)c1sccc1-n1cccc1 | 57% | 49* | 35 | 41% | 26*
COc1cccc(/C=C(/C(=O)OCC(N)=O)c2ccccc2)c1 | -1% | 8 | -18 | 13% | 3
Cc1ccc(CNC(=O)CN2C(=O)NC(C)(c3ccc(Cl)cc3)C2=O)cc1 (configuration not stated) | 5% | -2 | 10 | 8% | -1
CO/N=C/NC(=O)N1OC[C@@H]2COc3ccc4ccccc4c3[C@@H]21 | x | -4 | 1 | -32% | -4
CC(C)CC(NC(=O)C(NC(=O)C1CCC(=O)N1C(=O)OCc1ccccc1)C(C)C)C(=O)N1CCCC1C(N)=O (configuration not stated) | 16% | -5 | -30 | u | -4
COc1ccc(/C(N)=N/OC(=O)C2CCC(=O)N2S(=O)(=O)c2ccc(C)cc2)cc1OC (configuration not stated) | 3% | -7 | -87* | 179% | -2
Oc1ccccc1C1=NN(c2ccccc2)C(c2ccc(F)cc2)C1 (configuration not stated) | u | 2 | -74* | 10µM* | 6
CC(=O)N1CCN(c2ccc(NC(=O)COc3ccc(Cl)cc3Cl)cc2)CC1 | u | -1 | -64* | x | 2
CS(=O)(=O)Oc1ccc2c(c1)O/C(=C\C=C\c1ccccc1)C2=O | u | 36* | -4 | u | 15*
O=C(Nc1cccc(C(F)(F)F)c1)c1csc(-c2ccncc2)n1 | u | -2 | u | u | 8
COc1cc(/C=N/NC(=O)c2ccc3c(c2)OCO3)ccc1O | 112% | 81* | 60 | -25% | 63*
COc1ccccc1CCN1CCCC(CN(C)C(=O)CCC(=O)N(C)C)C1 (configuration not stated) | -6% | -6 | -12 | u | -1
CCC(C)C(NC(=O)OCc1ccccc1)C(=O)NCC(c1ccccc1)N(C)C (configuration not stated) | -12% | -15 | -5 | u | -4
O=C(Nc1nc(-c2ccccc2)ns1)c1ccc(Cl)cc1 | x | x | 4 | x | x
CCCc1ccc2oc(C(=O)N(C)Cc3ccn[nH]3)c(C)c2c1 | 48% | 65* | 0 | u | 48*

Screens deposited in PubChem BioAssay by National Center for Advancing Translational Sciences (NCATS).
